Results as given in the supplement of paper PMC12494721.
Structures can show the parent of a compound that is named as a salt.

System: Klebsiella aerogenes DSM 30053
Test: fold change of Histamine concentration vs plate DMSO controls (fold change (ratio)); higher = more amine produced, active = hit call of the paper (significant change in both replicates, either direction)
Conditions: 20 µM; incubation time: 27 h, anaerobic, 37 °C
Outline: (§1)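 Using LC–triple-quadrupole MS with dynamic MRM, amines were quantified against external calibration curves and corrected for drift within each batch. Samples were whole anaerobic mGAM cultures of four gut strains, grown 27 h at 37 °C from OD 0.1 before 1:1 dilution, extracted with cold acetonitrile/methanol containing 0.1% formic acid and centrifuged. Compounds were present at 20 µM final (sweeteners at 50 µM final). The numbers are fold changes versus plate DMSO controls, each the mean of 2 biological replicates.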

Structure (SMILES) | fold change of Histamine concentration
c1cc2ccc3cccc4ccc(c1)c2c34 [Pyrene] | 0.993 (inactive)
COc1cccc(C2(O)CCCCC2CN(C)C)c1 (stereo unspecified) [Tramadol hydrochloride] | 1.04 (inactive)
NC(=O)CN1CC(O)CC1=O (stereo unspecified) [Oxiracetam] | 1 (inactive)
O=C(NC(=O)c1c(F)cccc1F)Nc1ccc(Cl)cc1 | 1.01 (inactive)

System: Clostridium sporogenes DSM 1664
Test: fold change of Tryptamine concentration vs plate DMSO controls (fold change (ratio)); higher = more amine produced, active = hit call of the paper (significant change in both replicates, either direction)
Conditions: 20 µM; incubation time: 27 h, anaerobic, 37 °C
Outline: as §1

Structure (SMILES) | fold change of Tryptamine concentration
CCCC(C)(COC(N)=O)COC(=O)NC(C)C (stereo unspecified) [Carisoprodol] | 1.01 (inactive)
CCC1(c2cccc(O)c2)CCCCN(C)C1 (stereo unspecified) [Meptazinol hydrochloride] | 1.06 (inactive)
CC(C)(C)NCC(O)c1ccccc1Cl (stereo unspecified) [Tulobuterol hydrochloride] | 1.08 (inactive)
C[C@]12CCC(=O)C(O)=C1CC[C@@H]1[C@@H]2CC[C@]2(C)C(=O)CC[C@@H]12 [Formestane] | 0.968 (inactive)
C=C(C)[C@@H]1[C@H]2OC(=O)[C@@H]1[C@]1(O)C[C@H]3O[C@]34C(=O)O[C@H]2[C@]14C [Picrotoxinin] | 1.01 (inactive)
CCOc1cc(Oc2ccc(C(F)(F)F)cc2Cl)ccc1[N+](=O)[O-] | 1.06 (inactive)
O=C(O)C(F)(F)C(F)(F)C(F)(F)C(F)(F)C(F)(F)C(F)(F)C(F)(F)C(F)(F)C(F)(F)F [PFDeA (Perfluorodecanoic acid)] | 0.916 (inactive)
CC[C@@H](CO)NC(=O)[C@@H]1C=C2c3cccc4[nH]cc(c34)C[C@H]2N(C)C1 [Methylergometrine maleate] | 1.03 (inactive)
O=C(O)C(F)(F)C(F)(F)C(F)(F)C(F)(F)C(F)(F)C(F)(F)C(F)(F)F [PFOA (Perfluorooctanoic acid)] | 0.979 (inactive)
COc1ccc2c(c1)[C@]13CCCC[C@@H]1[C@H](C2)N(C)CC3 [Dextromethorphan hydrobromide monohydrate] | 0.991 (inactive)
CCOP(=S)(OCC)Oc1cc(C)nc(C(C)C)n1 | 1.03 (inactive)
CC(=O)NC1CCSC1=O (stereo unspecified) [Citiolone] | 1.05 (inactive)
CCCCN(CCCC)N=O [DBNA (N-nitrosodibutylamine)] | 1.01 (inactive)
CC[C@H](C)[C@H]1O[C@]2(C=C[C@@H]1C)C[C@@H]1C[C@@H](C/C=C(\C)[C@@H](O[C@H]3C[C@H](OC)[C@@H](O[C@H]4C[C@H](OC)[C@@H](O)[C@H](C)O4)[C@H](C)O3)[C@@H](C)/C=C/C=C3\CO[C@@H]4[C@H](O)C(C)=C[C@@H](C(=O)O1)[C@]34O)O2.CO[C@H]1C[C@H](O[C@H]2[C@H](C)O[C@@H](O[C@@H]3/C(C)=C/C[C@@H]4C[C@@H](C[C@]5(C=C[C@H](C)[C@@H](C(C)C)O5)O4)OC(=O)[C@@H]4C=C(C)[C@@H](O)[C@H]5OC/C(=C\C=C\[C@@H]3C)[C@]54O)C[C@@H]2OC)O[C@@H](C)[C@@H]1O | 0.855 (inactive)
C=CCC1(CC(C)C)C(=O)NC(=O)NC1=O [Butalbital] | 1 (inactive)
NCC(CC(=O)O)c1ccc(Cl)cc1 (stereo unspecified) [Baclofen] | 1.06 (inactive)
N#Cc1cc(Br)c(O)c(Br)c1 | 0.955 (inactive)
N#CC(CCc1ccc(Cl)cc1)(Cn1cncn1)c1ccccc1 (stereo unspecified) | 0.979 (inactive)
CN(C)C(=O)Oc1ccc[n+](C)c1 [Pyridostigmine iodide] | 0.975 (inactive)

Structure (SMILES) | fold change of Tryptamine concentration
CC(C)C[C@H](CN)CC(=O)O [Pregabalin] | 1.04 (inactive)
Clc1ccc(C(OCCN2CCCCC2)c2ccccc2)cc1 (stereo unspecified) [Cloperastine hydrochloride] | 1.01 (inactive)
O=[N+]([O-])c1ccc2ccc3cccc4ccc1c2c34 [1-Nitropyrene] | 0.785 (inactive)
COCC(=O)N(c1c(C)cccc1C)C(C)C(=O)OC (stereo unspecified) | 0.98 (inactive)
CCCN1C[C@H](CSC)C[C@@H]2c3cccc4[nH]cc(c34)C[C@H]21 [Pergolide mesylate] | 0.969 (inactive)
COc1cc(OC)nc(NC(=O)NS(=O)(=O)c2ncccc2C(=O)N(C)C)n1 | 0.975 (inactive)
CNC(C)(C)Cc1ccccc1 [Mephentermine hemisulfate] | 1.04 (inactive)
CC1(C)C(C=C(Cl)Cl)C1C(=O)OC(C#N)c1ccc(F)c(Oc2ccccc2)c1 (mixture of isomers) | 0.985 (inactive)
CCC1(CC)C(=O)C=CNC1=O [Pyrithyldione] | 0.966 (inactive)
COP(=S)(OC)Oc1nc(Cl)c(Cl)cc1Cl | 0.986 (inactive)
Nc1nc(N)nc(NC2CC2)n1 [Cyromazine] | 1.02 (inactive)
ClC1C(Cl)C(Cl)C(Cl)C(Cl)C1Cl (stereo unspecified) | 0.972 (inactive)
CCCN(CCC)C(=O)SCc1ccccc1 | 1.02 (inactive)
Cc1ccccc1[N+](=O)[O-] [2-Nitrotoluene] | 0.993 (inactive)
c1cc2ccc3cccc4ccc(c1)c2c34 [Pyrene] | 0.953 (inactive)
COc1cccc(C2(O)CCCCC2CN(C)C)c1 (stereo unspecified) [Tramadol hydrochloride] | 1.06 (inactive)
NC(=O)CN1CC(O)CC1=O (stereo unspecified) [Oxiracetam] | 1.14 (inactive)
O=C(NC(=O)c1c(F)cccc1F)Nc1ccc(Cl)cc1 | 0.919 (inactive)
